In PubChem BioAssay (NCATS):
Results filed as inconclusive are left out. A call without a number means that no potency is given here. Activity calls are given as the source filed them. Calls follow the shape of the dose curve; as a rule, active = well fitted curve in the direction sought with a large enough effect; inconclusive = small, poorly fitted or top-dose-only effect, or another doubt; inactive = no such curve, though single readings can be large; an effect the other way counts as inactive or inconclusive.

Tests used:
[1] = biological target: Aldehyde dehydrogenase, mitochondrial (Homo sapiens) (UniProt P05091); experiment: qHTS for Inhibitors of the Aldehyde Dehydrogenase Family (ALDH2) Primary screen (AID 2061308); also: nearly all actives have a fitted effect of over 55% in size
[2] = biological target: Retinaldehyde dehydrogenase 3 (Homo sapiens) (UniProt P47895); experiment: qHTS for Inhibitors of the Aldehyde Dehydrogenase Family (ALDH1A3) Primary screen (AID 2061315)

Structure (SMILES) | Potency [1] | Potency [2]
Cc1noc(CN(C)c2ncnc3ccc(-c4ccc5c(c4)OCO5)cc23)n1 | inactive | inactive
O=C1CCc2cc(S(=O)(=O)Nc3ccc(F)cc3)ccc2N1 | inactive | inactive
COc1cccc(S(=O)(=O)Nc2cnccc2C(=O)Nc2nc(-c3ccccc3)cs2)c1 | inactive | inactive
OC[C@H]1O[C@@H](Oc2cccc3ccccc23)[C@H](O)[C@@H](O)[C@H]1O | inactive | inactive
COc1cc(F)c(S(=O)(=O)N2CCN(S(=O)(=O)c3ccco3)CC2)c(F)c1 | inactive | inactive
O=C(Nc1nc(-c2ccccc2)cs1)c1ccncc1NS(=O)(=O)c1ccc(N2CCCC2=O)cc1 | inactive | inactive
O=c1c2ccccc2nc2sc(Nc3ccc4c(c3)CCC4)nn12 | inactive | inactive
O=C(Nc1ccc(-c2ccccc2)cc1)Nc1nnc(-c2ccncc2)s1 | inactive | inactive
COc1ccc(C(CC(=O)N2CC(C)CC(C)C2)c2c(O)cc(OC)cc2OC)cc1 (stereo not drawn) | inactive | inactive
COC(=O)c1cc2c(s1)c1cnn(Cc3ccccc3F)c(=O)c1n2C | inactive | inactive
COc1ccc(-c2csc(NC(=O)c3ccccc3NS(=O)(=O)c3ccc(C)cc3)n2)cc1 | inactive | inactive
O=C1C(F)N([S+](=O)([O-])c2ccc3c(c2)OCCO3)CCN1[S+](=O)([O-])c1c(F)cccc1F (stereo not drawn) | inactive | inactive
Cc1noc(C)c1-c1ccc2ncnc(NCc3ccccc3F)c2c1 | inactive | inactive
CC(C)=CCCC1(C)C2CCC1(C)C(O)C2 (stereo not drawn) | inactive | inactive
